Measurements: PubChem BioAssay AID1117359 (Southern Research Institute, 2015)
The whole screen tested about 1,500 compounds, of which about 460 (31%) were called active.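 The calls were made as follows: active = viability at or below 80% at any tested concentration, marking the compound as toxic; inactive = the rest.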 Not all results are given here. Results with a measured potency or affinity are listed apart.

Experiment: viability loss in THP-1 monocytes – THP-1 cells, cytotoxicity control for Vif-APOBEC3G degradation inhibitor project, dose response (AID 1117359)
Details: THP-1 viability, CellTiter-Glo luminescence, 72 h; series mostly up to 40 µM

Row | SMILES | outcome
1 | O=C(Nc1nnc(SCc2c(Cl)cccc2Cl)s1)c1cccc([N+](=O)[O-])c1 | inactive
2 | O=C(OCC(=O)N1CCN(C(=O)c2ccco2)CC1)c1cc(-c2ccco2)nc2ccccc12 | inactive
3 | Cc1ccc(N2CC(NC(=O)N3CCN(C(=O)c4ccco4)CC3)CC2=O)cc1 (stereo not given) | inactive
4 | COc1cccc(CN2CCNC(=O)C2CC(=O)NCCn2nc(C)cc2C)c1OC (stereo not given) | inactive
5 | Cc1ccccc1C(=O)NCC(=O)OC(C)C(=O)NC(C)CCc1ccccc1 (stereo not given) | inactive
6 | O=C(Nc1nc(-c2ccco2)c(-c2ccco2)s1)C1CCC1 | inactive
7 | c1ccc(CSc2nnc(-c3ccco3)c(-c3ccco3)n2)cc1 | inactive
8 | CC(C)C[C@H](NC(=O)c1nc[nH]c1C(=O)N1CCN(c2ccccc2)CC1)C(=O)OC(C)(C)C | inactive
9 | O=C(c1ccc2c(c1)[nH]c(=S)n1c3ccccc3nc21)N1CCN(c2cccc(Cl)c2)CC1 | inactive
10 | Cc1cccc(N2CCN(CC(O)COc3ccc(Cl)cc3)CC2)c1 (stereo not given) | inactive
11 | COc1ccccc1N1CCN(C(=O)C(F)F)CC1 | inactive
12 | COc1cccc(=O)c2c(C)n(-c3ccc(C(=O)O)cc3)c(C)c12 | inactive
13 | COc1cc(C(=O)Nc2ccc(N3CCCS3(=O)=O)cc2)c([N+](=O)[O-])cc1OC | inactive
14 | CC(C)Cc1cc(C(=O)Nc2cccc(O)c2)no1 | inactive
15 | COc1ccc(S(=O)(=O)N2CCOC2CNC(=O)C(=O)NCc2ccccn2)cc1 (stereo not given) | inactive
16 | Cc1csc(=O)n1CC(=O)OCC(=O)c1ccc(Br)cc1 | inactive
17 | O=C(O)/C=C/C(=O)NNc1ncnc2ccccc12 | inactive
18 | C=CCn1c(SCC(=O)c2c(N)n(C)c(=O)n(C)c2=O)nnc1-c1ccccc1F | inactive
19 | COc1ccc(CNc2nc3ccccc3n2C)c(O)c1 | inactive
20 | COc1ccc2c(=O)c3c(=O)n(-c4ccc(C)cc4)c(-c4ccccc4)nc3oc2c1 | inactive
21 | O=[N+]([O-])c1ccc(N/N=C/c2ccc(O)c(O)c2O)c(S(=O)(=O)N2CCOCC2)c1 | inactive
22 | Cc1nnc(SCC(=O)N2CCN(c3ccccc3)CC2)n1C1CC1 | inactive
23 | CCOC(CCNC(=O)c1cn(C)c(=O)c2c1c1ccccc1n2C)OCC | inactive
24 | Oc1ccc(/C=C/c2cnccn2)cc1 | inactive
25 | O=CN/C=C/c1cc(O)ccc1O | inactive
26 | CC1CN(C(=O)COC(=O)Cc2ccc(Cl)cc2)CC(C)O1 (stereo not given) | inactive
27 | CCN(CC(=O)Nc1c(F)cccc1F)C(=O)CSC(=S)N1CCCC1 | inactive
28 | O=c1[nH]c2ccccc2c(O)c1-[n+]1ccccc1 | inactive

Row | SMILES | outcome
29 | CCc1ccc2c(CN3CCC(C(=O)OC)CC3)cc(=O)oc2c1 | inactive
30 | Cc1ccc(CNC(=O)COc2ccc3c(c2)CCC3)cc1 | inactive
31 | CCn1c(SCC(=O)OC)nc2sc3c(c2c1=O)CCC3 | inactive
32 | Cc1cc(SCC(=O)NCCCN2CCCC2=O)nc2ccccc12 | inactive
33 | Cc1cc2c(c(=O)o1)C(c1ccc([N+](=O)[O-])o1)C(C#N)=C(N)O2 (stereo not given) | inactive
34 | CC1CN(S(=O)(=O)c2cc(C(=O)NCc3ccncc3)ccc2Cl)CC(C)O1 (stereo not given) | inactive
35 | CCN(CC(=O)Nc1ccc(NC(C)=O)cc1)C(=O)C1CCCC1 | inactive
36 | CN(C)c1ccc(NC(=O)Nc2cccc(Cl)c2)cc1 | inactive
37 | COC(=O)C1CCN(c2ccc([N+](=O)[O-])cc2)CC1 | inactive
38 | C=CCc1c(C)nc2c(C(=O)O)cnn2c1C | inactive
39 | CC1(C)CCC(=O)c2ccccc21 | inactive
40 | O=S(=O)(O)c1cc(O)c2cc(Nc3ccccc3)ccc2c1 | inactive
41 | Cn1cc(/C=C/C(=O)N2CCCC(C(=O)c3cccc(C(F)(F)F)c3)C2)cn1 (stereo not given) | inactive
42 | CC1(C)C2CCC1(C)C(OC(=O)C[n+]1ccccc1)C2 (stereo not given) | inactive
43 | CN1CCN(C2=C(Cl)C(=O)C(c3cnc(N4CCCCC4)s3)=C(Cl)C2=O)CC1 | inactive
44 | CN1CCN(S(=O)(=O)Cc2ccc(Cl)cc2)CC1 | inactive
45 | CN(C)c1ncc(C2=C(Cl)C(=O)C(N3CCCC3)=C(Cl)C2=O)s1 | inactive
46 | O=C1C(Cl)=C(N2CCCCC2)C(=O)C(Cl)=C1c1cnc(N2CCCCC2)s1 | inactive
47 | CCn1c(CNC(=O)Cc2ccc(OC)cc2)nnc1SCC(=O)Nc1ccc(C(=O)O)cc1 | inactive
48 | Cc1cc(O)c(Oc2cc(C)cc(O)c2O)c(O)c1 | inactive
49 | Cc1nc(NCc2ccccc2)c2cc[nH]c2n1 | inactive
50 | COc1ccc2c(c1)n([O-])c1c([n+]2=O)CCC1 | inactive
51 | CC(C)C(NC(N)=O)C(=O)NC1CCCCC1 (stereo not given) | inactive
52 | CN(CC(=O)Nc1cccc(F)c1)C(=O)c1cc(-c2ccco2)nc2ccccc12 | inactive
53 | CCc1ccccc1NNC(=O)CCc1ccccc1 | inactive
54 | Cn1cnnc1SCC(=O)Nc1ncc([N+](=O)[O-])s1 | inactive
55 | C=C(C)C(=O)Nc1cccc(C2=NOC3(C2)C[C@@H](C(N)=O)N(C(=O)CCCCC)C3)c1 (stereo not given in full) | inactive
